According to the supplement of paper PMC11001985:

Each target was assayed with C#CCNC(=O)CCSSCCC(=O)NCCc1ccc(C=O)c(C=O)c1 (assay: lysine labeling ratio R10:1 (500 µM / 50 µM probe), SILAC-ABPP in living cells; higher = lower intrinsic lysine reactivity toward the probe, active = 2 or less). Conditions: HeLa; probe concentrations 500 vs 50 µM.
How it was run: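 An alkyne-tagged lysine probe with a disulfide linker labelled living HeLa cells in PBS at room temperature at either 50 µM or 500 µM, using SILAC light and heavy cells in forward and reverse label swaps. Lysates were mixed, clicked to biotin-azide, trypsin-digested, enriched on neutravidin, DTT-released, alkylated and measured by LC-MS/MS on a TIMS-TOF Pro. Each lysine's R is the filtered median high-probe/low-probe MS1 peptide ratio, combined as the median over forward and reverse replicates, with 20 as the upper limit.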

Chain of UniProt P01024 (P01024 whole entry): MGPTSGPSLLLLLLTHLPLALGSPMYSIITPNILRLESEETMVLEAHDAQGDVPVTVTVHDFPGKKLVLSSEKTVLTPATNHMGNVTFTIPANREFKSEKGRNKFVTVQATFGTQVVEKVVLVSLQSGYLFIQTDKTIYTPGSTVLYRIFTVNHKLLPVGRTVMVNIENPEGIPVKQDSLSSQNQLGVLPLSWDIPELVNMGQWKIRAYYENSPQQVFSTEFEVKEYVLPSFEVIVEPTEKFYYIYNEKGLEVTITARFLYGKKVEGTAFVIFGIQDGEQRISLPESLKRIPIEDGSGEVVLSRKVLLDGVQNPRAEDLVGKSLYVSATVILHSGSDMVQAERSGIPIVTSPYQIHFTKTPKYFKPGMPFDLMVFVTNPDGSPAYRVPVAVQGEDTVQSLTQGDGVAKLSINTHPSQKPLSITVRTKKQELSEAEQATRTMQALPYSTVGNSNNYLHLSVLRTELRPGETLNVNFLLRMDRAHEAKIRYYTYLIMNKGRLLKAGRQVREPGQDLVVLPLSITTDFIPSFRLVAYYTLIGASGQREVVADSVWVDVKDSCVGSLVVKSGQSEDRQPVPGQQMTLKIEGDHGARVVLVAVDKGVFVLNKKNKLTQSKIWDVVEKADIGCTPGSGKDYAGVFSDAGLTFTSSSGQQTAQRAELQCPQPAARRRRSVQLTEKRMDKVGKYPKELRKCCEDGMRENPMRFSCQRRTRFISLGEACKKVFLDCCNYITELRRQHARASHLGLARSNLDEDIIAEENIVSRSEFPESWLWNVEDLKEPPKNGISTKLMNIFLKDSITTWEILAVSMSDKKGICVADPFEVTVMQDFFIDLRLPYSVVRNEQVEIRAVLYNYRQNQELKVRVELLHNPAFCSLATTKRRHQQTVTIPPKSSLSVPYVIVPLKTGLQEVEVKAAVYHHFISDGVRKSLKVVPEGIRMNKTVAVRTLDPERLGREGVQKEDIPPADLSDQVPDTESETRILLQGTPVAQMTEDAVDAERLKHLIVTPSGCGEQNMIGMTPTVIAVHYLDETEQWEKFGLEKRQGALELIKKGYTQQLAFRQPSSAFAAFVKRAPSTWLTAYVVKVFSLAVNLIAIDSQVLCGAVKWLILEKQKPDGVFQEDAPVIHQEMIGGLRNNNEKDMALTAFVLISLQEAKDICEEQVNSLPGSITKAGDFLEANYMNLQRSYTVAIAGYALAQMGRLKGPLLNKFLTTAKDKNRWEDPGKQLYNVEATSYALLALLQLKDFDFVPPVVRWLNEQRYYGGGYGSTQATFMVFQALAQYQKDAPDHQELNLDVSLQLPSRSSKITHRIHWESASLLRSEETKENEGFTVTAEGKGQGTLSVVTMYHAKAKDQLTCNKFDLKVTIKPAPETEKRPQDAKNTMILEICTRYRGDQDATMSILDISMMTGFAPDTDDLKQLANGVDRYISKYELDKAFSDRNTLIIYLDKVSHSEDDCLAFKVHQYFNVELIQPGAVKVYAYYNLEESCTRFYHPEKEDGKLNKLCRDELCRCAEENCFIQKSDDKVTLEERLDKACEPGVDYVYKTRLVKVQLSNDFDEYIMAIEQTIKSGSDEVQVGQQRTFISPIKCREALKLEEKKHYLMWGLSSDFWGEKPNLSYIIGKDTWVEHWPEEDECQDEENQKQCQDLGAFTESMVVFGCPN
Chain of UniProt P35052 (P35052 whole entry): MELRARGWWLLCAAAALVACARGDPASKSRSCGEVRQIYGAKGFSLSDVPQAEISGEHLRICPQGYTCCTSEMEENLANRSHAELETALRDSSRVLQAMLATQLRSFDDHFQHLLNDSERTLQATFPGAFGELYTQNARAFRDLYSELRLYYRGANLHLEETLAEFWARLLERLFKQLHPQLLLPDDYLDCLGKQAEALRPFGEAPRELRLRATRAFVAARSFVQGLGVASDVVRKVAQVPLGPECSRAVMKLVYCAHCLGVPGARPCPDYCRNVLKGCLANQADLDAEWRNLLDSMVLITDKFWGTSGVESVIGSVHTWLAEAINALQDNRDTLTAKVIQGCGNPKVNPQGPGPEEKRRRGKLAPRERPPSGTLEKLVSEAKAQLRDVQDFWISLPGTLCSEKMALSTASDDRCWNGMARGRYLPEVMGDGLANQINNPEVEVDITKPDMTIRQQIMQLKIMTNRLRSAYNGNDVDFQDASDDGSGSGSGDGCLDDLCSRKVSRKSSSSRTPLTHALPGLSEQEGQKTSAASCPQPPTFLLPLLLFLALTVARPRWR
Chain of UniProt Q6YHK3 (Q6YHK3 whole entry): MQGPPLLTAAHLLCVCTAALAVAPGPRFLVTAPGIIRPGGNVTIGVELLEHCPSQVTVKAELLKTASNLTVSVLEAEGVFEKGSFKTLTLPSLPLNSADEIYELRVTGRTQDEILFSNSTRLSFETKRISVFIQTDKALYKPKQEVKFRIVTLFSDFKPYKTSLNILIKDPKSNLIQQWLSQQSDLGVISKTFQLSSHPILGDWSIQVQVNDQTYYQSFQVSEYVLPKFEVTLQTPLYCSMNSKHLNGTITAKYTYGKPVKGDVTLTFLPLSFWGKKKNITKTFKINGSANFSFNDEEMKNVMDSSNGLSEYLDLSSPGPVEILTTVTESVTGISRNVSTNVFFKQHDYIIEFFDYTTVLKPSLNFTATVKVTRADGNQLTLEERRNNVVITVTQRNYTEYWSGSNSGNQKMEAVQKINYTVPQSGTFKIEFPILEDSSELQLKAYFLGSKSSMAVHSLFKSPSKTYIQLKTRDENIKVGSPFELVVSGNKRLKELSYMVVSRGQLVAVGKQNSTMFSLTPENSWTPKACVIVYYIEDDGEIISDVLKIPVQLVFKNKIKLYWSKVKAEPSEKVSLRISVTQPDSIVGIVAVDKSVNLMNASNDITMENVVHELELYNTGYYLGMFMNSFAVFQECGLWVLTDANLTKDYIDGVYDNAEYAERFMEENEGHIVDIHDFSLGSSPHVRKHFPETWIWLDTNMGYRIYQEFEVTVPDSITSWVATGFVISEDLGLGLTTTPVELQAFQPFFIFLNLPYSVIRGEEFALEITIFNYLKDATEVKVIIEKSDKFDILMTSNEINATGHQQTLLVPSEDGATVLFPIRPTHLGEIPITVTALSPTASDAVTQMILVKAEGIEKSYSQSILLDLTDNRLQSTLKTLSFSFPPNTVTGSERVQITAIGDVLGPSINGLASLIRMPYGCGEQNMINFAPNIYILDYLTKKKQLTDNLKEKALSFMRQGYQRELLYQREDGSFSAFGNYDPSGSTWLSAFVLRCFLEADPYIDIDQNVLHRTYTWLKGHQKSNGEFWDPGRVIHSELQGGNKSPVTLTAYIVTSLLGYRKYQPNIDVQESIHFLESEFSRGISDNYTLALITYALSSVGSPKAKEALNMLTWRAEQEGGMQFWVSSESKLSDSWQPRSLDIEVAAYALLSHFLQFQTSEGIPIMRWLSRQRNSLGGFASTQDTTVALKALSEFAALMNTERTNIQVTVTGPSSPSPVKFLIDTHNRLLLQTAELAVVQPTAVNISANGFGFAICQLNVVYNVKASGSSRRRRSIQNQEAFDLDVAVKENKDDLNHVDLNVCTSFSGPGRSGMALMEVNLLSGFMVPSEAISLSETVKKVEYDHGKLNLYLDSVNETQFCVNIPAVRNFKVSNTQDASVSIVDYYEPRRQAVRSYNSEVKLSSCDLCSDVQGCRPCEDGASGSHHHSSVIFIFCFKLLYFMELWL
Chain of UniProt Q05682 (Q05682 whole entry): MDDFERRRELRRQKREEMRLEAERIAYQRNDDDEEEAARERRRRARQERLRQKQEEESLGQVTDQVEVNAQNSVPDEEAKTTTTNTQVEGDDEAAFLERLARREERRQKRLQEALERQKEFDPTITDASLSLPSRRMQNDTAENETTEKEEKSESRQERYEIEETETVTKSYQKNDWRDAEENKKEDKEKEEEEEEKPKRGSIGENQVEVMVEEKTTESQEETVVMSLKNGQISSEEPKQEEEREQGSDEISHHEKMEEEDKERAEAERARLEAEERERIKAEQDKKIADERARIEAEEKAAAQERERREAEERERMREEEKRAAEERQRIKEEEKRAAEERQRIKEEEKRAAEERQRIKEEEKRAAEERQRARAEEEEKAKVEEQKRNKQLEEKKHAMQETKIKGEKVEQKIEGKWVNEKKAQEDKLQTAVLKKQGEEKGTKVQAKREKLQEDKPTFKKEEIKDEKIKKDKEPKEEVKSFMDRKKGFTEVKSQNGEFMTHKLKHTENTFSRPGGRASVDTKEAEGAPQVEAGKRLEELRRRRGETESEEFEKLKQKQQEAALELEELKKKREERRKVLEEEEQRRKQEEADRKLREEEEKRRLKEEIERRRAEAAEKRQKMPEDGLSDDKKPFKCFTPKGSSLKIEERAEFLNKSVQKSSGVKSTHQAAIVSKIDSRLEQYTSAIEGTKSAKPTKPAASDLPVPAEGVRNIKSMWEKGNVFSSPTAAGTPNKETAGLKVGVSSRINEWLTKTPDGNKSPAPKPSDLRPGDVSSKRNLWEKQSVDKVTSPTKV
Chain of UniProt Q07021 (Q07021 whole entry): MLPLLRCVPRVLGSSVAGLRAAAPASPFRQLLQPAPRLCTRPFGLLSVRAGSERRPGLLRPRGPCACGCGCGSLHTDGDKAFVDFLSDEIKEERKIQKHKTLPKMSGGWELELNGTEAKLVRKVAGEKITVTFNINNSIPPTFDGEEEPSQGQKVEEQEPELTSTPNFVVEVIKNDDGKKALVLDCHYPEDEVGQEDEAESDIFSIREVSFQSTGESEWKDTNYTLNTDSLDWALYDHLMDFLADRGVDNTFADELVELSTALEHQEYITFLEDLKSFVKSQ
Chain of UniProt Q92688 (Q92688 whole entry): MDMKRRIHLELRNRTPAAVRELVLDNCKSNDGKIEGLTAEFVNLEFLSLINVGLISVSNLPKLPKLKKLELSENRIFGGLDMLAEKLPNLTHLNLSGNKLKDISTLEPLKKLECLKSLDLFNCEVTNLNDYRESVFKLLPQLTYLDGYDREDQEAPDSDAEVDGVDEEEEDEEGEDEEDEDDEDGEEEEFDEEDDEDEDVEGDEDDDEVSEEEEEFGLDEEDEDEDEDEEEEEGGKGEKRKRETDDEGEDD

Row | Target | lysine labeling ratio R10:1
1 | B2M (lysine site: K111) (UniProt P61769) | 15.6 (inactive)
2 | CACNA2D1 (lysine site: K106) (UniProt P54289) | 3.84 (inactive)
3 | CALD1 (lysine site: K119) (UniProt Q05682) | 2.67 (inactive)
4 | SLC12A7 (lysine site: K393) (UniProt Q9Y666) | 3.46 (inactive)
5 | FAT1 (lysine site: K101) (UniProt Q14517) | 2.6 (inactive)
6 | PLS3 (lysine site: K52) (UniProt P13797) | 2.05 (inactive)
7 | UniProt P62826 (lysine site: K134) | 4.19 (inactive)
8 | CCT3 (lysine site: K222) (UniProt P49368) | 2.19 (inactive)
9 | UniProt P16144 (lysine site: K46) | 10.1 (inactive)
10 | CDCP1 (lysine site: K396) (UniProt Q9H5V8) | 0.987 (active)
11 | CCT5 (lysine site: K399) (UniProt P48643) | 2.73 (inactive)
12 | TFRC (lysine site: K95) (UniProt P02786) | 4.27 (inactive)
13 | HSPA8 (lysine site: K246) (UniProt P11142) | 1.78 (active)
14 | WDR1 (lysine site: K81) (UniProt O75083) | 0.967 (active)
15 | GPC1 (lysine site: K363) (UniProt P35052) | 7.78 (inactive)
16 | ROBO1 (lysine site: K237) (UniProt Q9Y6N7) | 3.22 (inactive)
17 | ECH1 (lysine site: K83) (UniProt Q13011) | 1.59 (active)
18 | CD109 (lysine site: K86) (UniProt Q6YHK3) | 1.68 (active)
19 | DSG2 (lysine site: K562) (UniProt Q14126) | 6.57 (inactive)
20 | C3 (lysine site: K692) (UniProt P01024) | 7.71 (inactive)

Row | Target | lysine labeling ratio R10:1
21 | CLTB (lysine site: K122) (UniProt P09497) | 2.57 (inactive)
22 | C3 (lysine site: K1546) (UniProt P01024) | 4.18 (inactive)
23 | GPC1 (lysine site: K347) (UniProt P35052) | 4.46 (inactive)
24 | CSRP1 (lysine site: K112) (UniProt P21291) | 1.46 (active)
25 | UniProt P55285 (lysine site: K365) | 0.61 (active)
26 | SPTAN1 (lysine site: K1543) (UniProt Q13813) | 1.58 (active)
27 | M6PR (lysine site: K50) (UniProt P20645) | 2.84 (inactive)
28 | ANP32B (lysine site: K68) (UniProt Q92688) | 1.78 (active)
29 | BTN2A1 (lysine site: K101) (UniProt Q7KYR7) | 2.46 (inactive)
30 | C1QBP (lysine site: K91) (UniProt Q07021) | 0.97 (active)
31 | UniProt Q15149 (lysine site: K1528) | 1.47 (active)
32 | PTGFRN (lysine site: K632) (UniProt Q9P2B2) | 11.6 (inactive)
33 | DNASE1L1 (lysine site: K33) (UniProt P49184) | 11 (inactive)
34 | SCFD1 (lysine site: K572) (UniProt Q8WVM8) | 2.58 (inactive)
35 | PPT1 (lysine site: K174) (UniProt P50897) | 1.29 (active)
36 | FN1 (lysine site: K2027) (UniProt P02751) | 13 (inactive)
37 | GNAI2 (lysine site: K313) (UniProt P04899) | 1.06 (active)
38 | CSE1L (lysine site: K158) (UniProt P55060) | 3.34 (inactive)
39 | RPS3A (lysine site: K152) (UniProt P61247) | 3.85 (inactive)
40 | MYH9 (lysine site: K1845) (UniProt P35579) | 1.57 (active)
